Reference: ChEMBL document CHEMBL1961873, “Compounds: GSK PKIS; Assays: Nanosyn kinase panel” (2012)

Columns and labels:
[1] = target: CDK3/Cyclin E (Homo sapiens) (UniProt P24864+Q00526); conditions: at 1 µM;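 further: each figure is a mean percent inhibition of the CDK3/cyclin E complex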
[2] = target: Cyclin-dependent kinase 4 (Homo sapiens) (UniProt P11802); conditions: at 0.1 µM
[3] = target: Cyclin-dependent kinase 4 (Homo sapiens) (UniProt P11802); conditions: at 1 µM
[4] = target: Cyclin-dependent kinase 5 (Homo sapiens) (UniProt Q00535); conditions: at 0.1 µM
Chain of Cyclin-dependent kinase 5 (Homo sapiens) (Q00535 whole entry, looked up): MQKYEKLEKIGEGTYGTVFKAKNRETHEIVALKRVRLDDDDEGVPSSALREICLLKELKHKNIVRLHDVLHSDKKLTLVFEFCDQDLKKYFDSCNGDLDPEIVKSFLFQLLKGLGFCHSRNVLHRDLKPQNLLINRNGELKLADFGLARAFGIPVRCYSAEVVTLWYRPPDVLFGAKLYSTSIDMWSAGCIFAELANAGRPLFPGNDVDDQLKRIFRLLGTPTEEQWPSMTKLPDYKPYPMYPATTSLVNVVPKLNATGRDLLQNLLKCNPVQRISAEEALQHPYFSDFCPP

[5] = target: Cyclin-dependent kinase 5 (Homo sapiens) (UniProt Q00535); conditions: at 1 µM
[6] = target: Cyclin-dependent kinase 6 (Homo sapiens) (UniProt Q00534); conditions: at 0.1 µM
Chain of Cyclin-dependent kinase 6 (Homo sapiens) (Q00534 whole entry): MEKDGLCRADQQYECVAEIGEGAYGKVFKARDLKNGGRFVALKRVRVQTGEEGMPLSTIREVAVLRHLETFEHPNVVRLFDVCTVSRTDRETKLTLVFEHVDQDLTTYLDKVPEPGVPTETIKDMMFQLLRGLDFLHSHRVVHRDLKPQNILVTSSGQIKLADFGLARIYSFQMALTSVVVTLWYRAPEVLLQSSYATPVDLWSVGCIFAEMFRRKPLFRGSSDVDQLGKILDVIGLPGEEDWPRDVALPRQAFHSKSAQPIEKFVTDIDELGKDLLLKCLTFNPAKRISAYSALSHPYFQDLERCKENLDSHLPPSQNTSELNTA

[7] = target: Cyclin-dependent kinase 6 (Homo sapiens) (UniProt Q00534); conditions: at 1 µM
[8] = target: Dual specificity protein kinase CLK2 (Homo sapiens) (UniProt P49760); conditions: at 0.1 µM
Chain of Dual specificity protein kinase CLK2 (Homo sapiens) (P49760 whole entry, looked up): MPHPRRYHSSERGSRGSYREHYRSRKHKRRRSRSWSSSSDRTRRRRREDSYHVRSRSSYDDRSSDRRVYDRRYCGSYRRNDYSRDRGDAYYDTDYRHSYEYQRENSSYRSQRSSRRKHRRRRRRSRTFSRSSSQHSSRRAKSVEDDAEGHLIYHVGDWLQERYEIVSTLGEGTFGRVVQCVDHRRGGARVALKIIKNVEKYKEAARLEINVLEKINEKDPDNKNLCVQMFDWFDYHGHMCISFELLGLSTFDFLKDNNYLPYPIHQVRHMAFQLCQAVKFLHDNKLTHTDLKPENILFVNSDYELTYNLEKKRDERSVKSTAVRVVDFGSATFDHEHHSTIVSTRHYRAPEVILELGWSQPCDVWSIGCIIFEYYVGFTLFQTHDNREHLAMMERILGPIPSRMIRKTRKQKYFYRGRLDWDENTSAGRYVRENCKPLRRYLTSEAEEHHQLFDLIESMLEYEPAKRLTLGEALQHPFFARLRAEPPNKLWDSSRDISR

[9] = target: Dual specificity protein kinase CLK2 (Homo sapiens) (UniProt P49760); conditions: at 1 µM
[10] = target: Dual specificity protein kinase CLK3 (Homo sapiens) (UniProt P49761); conditions: at 0.1 µM
Chain of Dual specificity protein kinase CLK3 (Homo sapiens) (P49761 whole entry, looked up): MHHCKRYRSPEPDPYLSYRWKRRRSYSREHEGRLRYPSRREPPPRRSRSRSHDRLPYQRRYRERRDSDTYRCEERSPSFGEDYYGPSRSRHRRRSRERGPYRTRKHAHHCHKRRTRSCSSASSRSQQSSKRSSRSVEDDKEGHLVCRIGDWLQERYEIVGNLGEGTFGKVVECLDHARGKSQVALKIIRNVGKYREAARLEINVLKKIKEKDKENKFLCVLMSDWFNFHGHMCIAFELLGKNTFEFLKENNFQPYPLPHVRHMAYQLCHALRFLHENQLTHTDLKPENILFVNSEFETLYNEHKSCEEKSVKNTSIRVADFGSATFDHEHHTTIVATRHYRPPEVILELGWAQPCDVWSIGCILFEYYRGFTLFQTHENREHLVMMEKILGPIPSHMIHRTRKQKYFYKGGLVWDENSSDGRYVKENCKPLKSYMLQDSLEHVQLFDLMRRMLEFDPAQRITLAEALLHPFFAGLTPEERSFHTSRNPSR

Chain of CDK3/Cyclin E (Homo sapiens) (P24864 whole entry, looked up): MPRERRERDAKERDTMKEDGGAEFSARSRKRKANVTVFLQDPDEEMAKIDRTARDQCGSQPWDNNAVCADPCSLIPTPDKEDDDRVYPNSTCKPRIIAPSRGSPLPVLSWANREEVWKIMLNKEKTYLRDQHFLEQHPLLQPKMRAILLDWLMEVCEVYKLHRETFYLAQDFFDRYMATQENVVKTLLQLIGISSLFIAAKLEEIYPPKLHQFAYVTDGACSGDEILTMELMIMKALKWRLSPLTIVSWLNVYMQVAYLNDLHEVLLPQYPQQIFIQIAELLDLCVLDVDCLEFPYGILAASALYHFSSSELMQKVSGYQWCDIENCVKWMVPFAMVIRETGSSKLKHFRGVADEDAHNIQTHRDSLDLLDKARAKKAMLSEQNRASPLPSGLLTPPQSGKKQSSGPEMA
Chain of CDK3/Cyclin E (Homo sapiens) (Q00526 whole entry, looked up): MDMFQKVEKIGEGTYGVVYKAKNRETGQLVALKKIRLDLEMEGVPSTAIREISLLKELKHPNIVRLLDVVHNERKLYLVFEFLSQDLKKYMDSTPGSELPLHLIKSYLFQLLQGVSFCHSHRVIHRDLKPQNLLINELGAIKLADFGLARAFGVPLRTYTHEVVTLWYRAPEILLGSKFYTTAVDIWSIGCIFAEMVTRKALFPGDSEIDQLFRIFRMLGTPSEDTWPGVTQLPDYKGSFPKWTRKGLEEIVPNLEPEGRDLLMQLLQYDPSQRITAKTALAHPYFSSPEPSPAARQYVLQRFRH
Chain of Cyclin-dependent kinase 4 (Homo sapiens) (P11802 whole entry): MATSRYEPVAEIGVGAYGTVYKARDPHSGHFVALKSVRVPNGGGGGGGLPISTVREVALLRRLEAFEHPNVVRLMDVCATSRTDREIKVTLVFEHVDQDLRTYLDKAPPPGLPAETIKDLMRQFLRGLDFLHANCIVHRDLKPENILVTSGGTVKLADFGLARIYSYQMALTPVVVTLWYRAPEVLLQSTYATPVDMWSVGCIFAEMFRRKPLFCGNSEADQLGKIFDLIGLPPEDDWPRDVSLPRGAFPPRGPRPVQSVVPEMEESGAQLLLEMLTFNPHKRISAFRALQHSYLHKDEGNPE

COC(=O)Nc1nc2ccc(Oc3ccc(NC(=O)Nc4cccc(Cl)c4)cc3)cc2[nH]1
inhibition [1]: -0.43%
inhibition [2]: 0.18%
inhibition [3]: 0.01%
inhibition [4]: 0.3%
inhibition [5]: -0.49%
inhibition [6]: -0.37%
inhibition [7]: 3.51%
inhibition [8]: -1.9%
inhibition [9]: -1.67%
inhibition [10]: 0.01%

Fc1ccc(-c2nn3ccccc3c2-c2ccncc2)cc1
inhibition [1]: -1.11%
inhibition [2]: 1.37%
inhibition [3]: 2.18%
inhibition [4]: 0.46%
inhibition [5]: 0.96%
inhibition [6]: -1.88%
inhibition [7]: 2.7%
inhibition [8]: 0.24%
inhibition [9]: 1.47%
inhibition [10]: 0.63%

[O-][S+]1CCN(Cc2ccc(-c3ccc4ncnc(Nc5ccc(OCc6cccc(F)c6)c(Cl)c5)c4c3)o2)CC1
inhibition [1]: -2.03%
inhibition [2]: 3.89%
inhibition [3]: 6.99%
inhibition [4]: 4%
inhibition [5]: 3.88%
inhibition [6]: 0.87%
inhibition [7]: 3.99%
inhibition [8]: 1.02%
inhibition [9]: -0.02%
inhibition [10]: 1.18%

Cc1cccc(Nc2ncc(-c3ccccc3)o2)c1
inhibition [1]: 4.71%
inhibition [2]: 1.95%
inhibition [3]: 5.69%
inhibition [4]: 1.51%
inhibition [5]: 7.89%
inhibition [6]: -1.21%
inhibition [7]: 11.3%
inhibition [8]: 1.65%
inhibition [9]: 4.78%
inhibition [10]: 1.1%

Fc1cccc(COc2ccc(Nc3ncnc4sc(-c5ccco5)cc34)cc2Cl)c1
inhibition [1]: -1.8%
inhibition [2]: 3.4%
inhibition [3]: 5.13%
inhibition [4]: -0.01%
inhibition [5]: 2.77%
inhibition [6]: 0.43%
inhibition [7]: -0.36%
inhibition [8]: 1.15%
inhibition [9]: -0.23%
inhibition [10]: 0.59%

Nc1ncc(-c2cccc(S(N)(=O)=O)c2)c2scc(-c3ccc(F)c(Cl)c3)c12
inhibition [1]: -4.84%
inhibition [2]: 1.97%
inhibition [3]: 3.55%
inhibition [4]: 1.01%
inhibition [5]: 2.29%
inhibition [6]: -0.13%
inhibition [7]: 1.9%
inhibition [8]: 2.7%
inhibition [9]: -0.72%
inhibition [10]: 1.16%

CC1=C(C(=O)Nc2cc(Cl)c3[nH]ncc3c2)C(c2ccc(C(F)(F)F)cc2)CC(=O)N1 (stereo not given)
inhibition [1]: 0.3%
inhibition [2]: 2.42%
inhibition [3]: 3.48%
inhibition [4]: 0.48%
inhibition [5]: 1.62%
inhibition [6]: -4.7%
inhibition [7]: -0.24%
inhibition [8]: 1.17%
inhibition [9]: 4.84%
inhibition [10]: 1.15%

O=C(O[C@H]1CN[C@H](C#Cc2cc3ncnc(Nc4ccc(Cc5ccccc5)cc4)c3s2)C1)N1CCOCC1
inhibition [1]: -1.05%
inhibition [2]: 0.77%
inhibition [3]: 1.9%
inhibition [4]: 0.05%
inhibition [5]: 1.12%
inhibition [6]: -3.24%
inhibition [7]: -1.41%
inhibition [8]: 0.36%
inhibition [9]: -0.46%
inhibition [10]: 0.27%

CNC(=O)c1cc(-c2ccc(F)cc2)cc(-c2ccc(S(=O)(=O)N3CCCC3)cc2)c1N
inhibition [1]: -2.51%
inhibition [2]: 1.65%
inhibition [3]: 2.17%
inhibition [4]: 0.12%
inhibition [5]: 1.55%
inhibition [6]: -2.1%
inhibition [7]: -3.59%
inhibition [8]: 1.77%
inhibition [9]: 2.42%
inhibition [10]: 0.69%

Cc1ccc(O)cc1Nc1ccnc2cc(-c3ccccn3)ccc12
inhibition [1]: -0.7%
inhibition [2]: 3.48%
inhibition [3]: 4.45%
inhibition [4]: 0.73%
inhibition [5]: 1.9%
inhibition [6]: 1.92%
inhibition [7]: 4.31%
inhibition [8]: 1.89%
inhibition [9]: 3.5%
inhibition [10]: 2.09%

Nc1nc(-c2ccc(F)cc2)c(-c2ccc3ncccc3n2)s1
inhibition [1]: 1.75%
inhibition [2]: 6.95%
inhibition [3]: 9.34%
inhibition [4]: 4.02%
inhibition [5]: 7.28%
inhibition [6]: 4.34%
inhibition [7]: 7.53%
inhibition [8]: 2.98%
inhibition [9]: 8.8%
inhibition [10]: 3.31%

CN1CCC(n2cnc(-c3ccc(F)cc3)c2-c2ccnc(N)n2)CC1
inhibition [1]: -0.17%
inhibition [2]: 0.29%
inhibition [3]: 1.34%
inhibition [4]: 0.36%
inhibition [5]: 1.02%
inhibition [6]: 1.87%
inhibition [7]: 0.65%
inhibition [8]: 2.8%
inhibition [9]: 13.8%
inhibition [10]: 0.99%

c1ccc(-c2nc3n(c2-c2ccc4c(c2)OCO4)CCC3)nc1
inhibition [1]: 0.43%
inhibition [2]: 2.02%
inhibition [3]: 2.7%
inhibition [4]: 0.64%
inhibition [5]: 1.86%
inhibition [6]: -1.72%
inhibition [7]: 3.55%
inhibition [8]: 0.44%
inhibition [9]: -1.18%
inhibition [10]: 3.62%

COc1ccc(CNC(=O)c2ccc(-c3cc(-c4nnc(C)o4)ccc3C)cc2)cc1
inhibition [1]: -1.03%
inhibition [2]: 1.82%
inhibition [3]: 2.19%
inhibition [4]: 1.52%
inhibition [5]: 1.19%
inhibition [6]: -1.69%
inhibition [7]: -2.05%
inhibition [8]: 0.99%
inhibition [9]: 2.3%
inhibition [10]: 2.46%

CC(=O)NCc1cccc(C#Cc2cncnc2Nc2ccc(OCc3cccc(F)c3)c(Cl)c2)c1
inhibition [1]: -1.44%
inhibition [2]: 1.51%
inhibition [3]: 5.22%
inhibition [4]: 1.7%
inhibition [5]: 5.29%
inhibition [6]: -2.35%
inhibition [7]: 5.05%
inhibition [8]: 1%
inhibition [9]: -0.78%
inhibition [10]: 0.32%

COC(=O)c1sc(-n2cnc3cc(OC)c(OC)cc32)cc1OCc1ccccc1C(F)(F)F
inhibition [1]: -1.85%
inhibition [2]: 2.28%
inhibition [3]: 3.18%
inhibition [4]: 1.35%
inhibition [5]: 2.46%
inhibition [6]: -2.2%
inhibition [7]: 5.15%
inhibition [8]: 1.6%
inhibition [9]: 2.65%
inhibition [10]: 0.11%

CCn1c(-c2nonc2N)nc2c(C#CC(C)(C)O)ncc(OC3CCNCC3)c21
inhibition [1]: -2.14%
inhibition [2]: 2.68%
inhibition [3]: 3.11%
inhibition [4]: 0.91%
inhibition [5]: 2.08%
inhibition [6]: -2.96%
inhibition [7]: -1.44%
inhibition [8]: 2.21%
inhibition [9]: 18%
inhibition [10]: 0.62%

COC(=O)Nc1nc2ccc(S(=O)(=O)c3ccc(NC(=O)Nc4cc(C(F)(F)F)ccc4F)cc3)cc2[nH]1
inhibition [1]: -2.43%
inhibition [2]: 2.72%
inhibition [3]: 4.04%
inhibition [4]: 1.61%
inhibition [5]: 2.38%
inhibition [6]: 0.21%
inhibition [7]: 2.9%
inhibition [8]: 0.38%
inhibition [9]: 1.96%
inhibition [10]: 0.87%

CCOc1ccc2c(-c3ccnc(Nc4cccc(C(F)(F)F)c4)n3)cnn2n1
inhibition [1]: 1.6%
inhibition [2]: 1.35%
inhibition [3]: 2.43%
inhibition [4]: 0.66%
inhibition [5]: 3.67%
inhibition [6]: -0.78%
inhibition [7]: 1.85%
inhibition [8]: 24.2%
inhibition [9]: 94.3%
inhibition [10]: 0.68%

FC(F)(F)c1cccc(-c2nn3ncccc3c2-c2ccnc(Nc3ccc4c(c3)OCCO4)n2)c1
inhibition [1]: -0.03%
inhibition [2]: 2.66%
inhibition [3]: 4.56%
inhibition [4]: 1.65%
inhibition [5]: 2.11%
inhibition [6]: -1.79%
inhibition [7]: 2.39%
inhibition [8]: 1.11%
inhibition [9]: 0.64%
inhibition [10]: 0.73%

CN1CCC(n2cnc(-c3ccc(F)cc3)c2-c2ccnc(Nc3ccccc3)n2)CC1
inhibition [1]: -2.19%
inhibition [2]: 1.36%
inhibition [3]: 2.55%
inhibition [4]: 0.25%
inhibition [5]: 1%
inhibition [6]: 3.89%
inhibition [7]: 0.2%
inhibition [8]: 1.64%
inhibition [9]: 1.56%
inhibition [10]: 0.75%

N#Cc1c(NC(=O)c2ccc(F)cc2)sc2c1CCCC2
inhibition [1]: -1.72%
inhibition [2]: 0.38%
inhibition [3]: 1.59%
inhibition [4]: 0.42%
inhibition [5]: 0.28%
inhibition [6]: -1.23%
inhibition [7]: -0.13%
inhibition [8]: -1%
inhibition [9]: 1.4%
inhibition [10]: 0.44%

COc1cc(N2CCN(C(C)C)CC2)ccc1Nc1nc(Nc2ccc(F)cc2C(N)=O)c2cc[nH]c2n1
inhibition [1]: 0.34%
inhibition [2]: 1.59%
inhibition [3]: 5.82%
inhibition [4]: 0.74%
inhibition [5]: 0.58%
inhibition [6]: -2.83%
inhibition [7]: 2.77%
inhibition [8]: 37.3%
inhibition [9]: 88.4%
inhibition [10]: 1.64%

CC(C)COC(=O)c1ccc2c(c1)/C(=C/Nc1ccc(S(N)(=O)=O)cc1)C(=O)N2
inhibition [1]: 90.8%
inhibition [2]: 24.7%
inhibition [3]: 66.7%
inhibition [4]: 49.8%
inhibition [5]: 79.6%
inhibition [6]: 21.5%
inhibition [7]: 68.6%
inhibition [8]: 19.2%
inhibition [9]: 72.2%
inhibition [10]: -0.32%

CCn1cc(-c2ccnc3[nH]ccc23)c(-c2cccc(NC(=O)Nc3ccc(OCc4ccccc4)cc3)c2)n1
inhibition [1]: -2.23%
inhibition [2]: 1.32%
inhibition [3]: -0.47%
inhibition [4]: -0.05%
inhibition [5]: -0.93%
inhibition [6]: -2.8%
inhibition [7]: -4.5%
inhibition [8]: -0.56%
inhibition [9]: -2.09%
inhibition [10]: -0.94%

N#Cc1c(NC(=O)CN2CCOCC2)sc2c1CCCC2
inhibition [1]: 0.79%
inhibition [2]: 6.39%
inhibition [3]: 5.4%
inhibition [4]: 4.75%
inhibition [5]: 5.34%
inhibition [6]: 5.33%
inhibition [7]: 7.63%
inhibition [8]: 1.09%
inhibition [9]: 2.7%
inhibition [10]: 4.98%

CS(=O)(=O)CCNCc1coc(-c2ccc3ncnc(Nc4ccc(OCc5ccccc5)cc4)c3c2)c1
inhibition [1]: -1.98%
inhibition [2]: 1.27%
inhibition [3]: 3.49%
inhibition [4]: 0.65%
inhibition [5]: 2.1%
inhibition [6]: 0.39%
inhibition [7]: 3.6%
inhibition [8]: 3.24%
inhibition [9]: 1.86%
inhibition [10]: -0.2%

NS(=O)(=O)c1ccc(N/N=C2\C(=O)Nc3ccc4ncccc4c32)cc1
inhibition [1]: 99.2%
inhibition [2]: 48%
inhibition [3]: 76.2%
inhibition [4]: 79%
inhibition [5]: 83.4%
inhibition [6]: 53.5%
inhibition [7]: 81.4%
inhibition [8]: 19.3%
inhibition [9]: 72.3%
inhibition [10]: 2.36%

CC(C)(CO)CNC(=O)c1ccc2c(c1)/C(=N/Nc1ccc(S(N)(=O)=O)cc1)C(=O)N2
inhibition [1]: 88.5%
inhibition [2]: 13.6%
inhibition [3]: 54.6%
inhibition [4]: 40.6%
inhibition [5]: 75.1%
inhibition [6]: 9.84%
inhibition [7]: 59.1%
inhibition [8]: 11.8%
inhibition [9]: 61.9%
inhibition [10]: -0.48%

COc1ccc(-c2nn3ncccc3c2-c2ccnc(Nc3ccc4c(c3)OCCO4)n2)cc1
inhibition [1]: -2.16%
inhibition [2]: -0.27%
inhibition [3]: 2.65%
inhibition [4]: -0.08%
inhibition [5]: 2.41%
inhibition [6]: -4.12%
inhibition [7]: -0.81%
inhibition [8]: 0.37%
inhibition [9]: 0.98%
inhibition [10]: -0.22%

COc1ccc(-c2cc(-c3c[nH]nc3-c3ccccn3)ccn2)cc1
inhibition [1]: 0.46%
inhibition [2]: 2.18%
inhibition [3]: 1.82%
inhibition [4]: 1.02%
inhibition [5]: 1.41%
inhibition [6]: 4.13%
inhibition [7]: -0.9%
inhibition [8]: 0.77%
inhibition [9]: 0.26%
inhibition [10]: 3.07%

CNC(=O)c1cccc(C#Cc2cncnc2Nc2ccc(OCc3cccc(F)c3)c(Cl)c2)c1
inhibition [1]: 3.72%
inhibition [2]: 2.35%
inhibition [3]: 3.08%
inhibition [4]: 1.3%
inhibition [5]: 2.33%
inhibition [6]: 4.83%
inhibition [7]: 1.6%
inhibition [8]: 0.38%
inhibition [9]: 2.72%
inhibition [10]: -0.87%

Cc1cccc2c1NC(=O)/C2=N\Nc1ccc(S(N)(=O)=O)cc1
inhibition [1]: 2.03%
inhibition [2]: 3.28%
inhibition [3]: 5.14%
inhibition [4]: 0.68%
inhibition [5]: 2.95%
inhibition [6]: 5.03%
inhibition [7]: 10.7%
inhibition [8]: 1.48%
inhibition [9]: 2.98%
inhibition [10]: 1.44%
